Source: PubChem BioAssay AID463173 (ICCB-Longwood Screening Facility, Harvard Medical School, 2010)
About 4,300 (8.3%) of roughly 52,000 compounds were called active. The sample as a whole holds a higher share of actives than the screen did. Unmarked numbers belong to inactive results. Rule as the data show it: active = survival mostly below about 52% (no sharp cut-off); inactive = mostly above about 56%.

system: DeltatarO mutant; assay: S. aureus survival, RN4220 and DeltatarO strains – OD600, teichoic acid synthesis inhibitors, primary screen (AID 463173); conditions: S. aureus RN4220 wild type/DeltatarO growth, OD600, 18 h, stronger effect = lower value, screened at 18.75 µg/mL (by protocol)

Structure (SMILES) | survival
COc1ccc(-c2ccc3c(N)c(C(=O)c4ccc(OC)c(OC)c4)sc3n2)cc1 | 52%
Cc1cc(N2CCN(c3cccc(C(F)(F)F)c3)CC2)n2nc(-c3ccccc3)nc2n1 | 41% (active)
CCOC(=O)c1cnc2c(ccc3ccccc32)c1Nc1ccc(OC)cc1OC | 8% (active)
CSc1nc(NC(C)=O)nc(C)c1Br | 103%
CCOc1ccccc1CNC(=O)c1ccc(Cn2c(SCc3ccccc3)nc3cccnc32)cc1 | 74%
CCn1c(=O)n(-c2ccc(F)cc2)c(=O)c2sc3ccccc3c21 | 88%
CCC(Cn1nnc2ccccc2c1=O)NC(=O)Nc1ccc(C)cc1 (stereo not given) | 55%
Cc1ccc(S(=O)(=O)c2nnn(CC(=O)Nc3ccccc3C)c2N)cc1C | 91%
CCOc1ccc(CC(=O)NCCc2csc(-c3ccc(Cl)cc3)n2)cc1 | 67%
CCC(=O)N1CCc2cc(S(=O)(=O)NC(CC(C)C)C(=O)NCc3ccc(F)cc3)ccc21 (stereo not given) | 80%
CCc1noc(-c2ccc(N(C)Cc3ccc(OC)cc3)c([N+](=O)[O-])c2)n1 | 75%
CCSc1nc2ccccc2c(OCc2ccccc2Cl)c1C(=O)OC | 64%
O=C(Nc1ccc(F)c(Cl)c1)C1CCCN(S(=O)(=O)c2cccc3nsnc23)C1 (stereo not given) | 67%
CN(C(=O)CSc1nc2ccccc2n1CC(=O)NCc1ccc(F)cc1)c1ccc(F)cc1 | 128%
Cc1ccc2nc(Nc3ccc(C)c(F)c3)c3nncn3c2c1 | 38% (active)
O=C(NC1CCCCC1)NC1CCN(Cc2nnnn2Cc2ccc3c(c2)OCO3)CC1 | 88%
CCOc1cccc(C(=O)Nc2ccc3oc(-c4ccncc4)nc3c2)c1 | 70%
CCCSCCCNC(=O)c1cc2n(n1)CCCN(Cc1ccc(C)cc1)C2=O | 89%
CCCC(=O)Nc1nnc(S(=O)(=O)N2CCCCCC2)s1 | 91%
COc1ccc(-c2nc(SCC(=O)NCCc3ccc(OC)c(OC)c3)n[nH]2)cc1 | 88%
OC1(c2ccccc2)CCN(Cc2ccccc2)CC1 | 73%
CCOc1ccccc1C(=O)Nc1c(C(=O)Nc2ccc(F)cc2)oc2ccccc12 | 83%
Cc1cccc(-n2nnc(-c3nc(-c4cccs4)no3)c2N)c1 | 87%
CCn1c(SCc2ccccc2)nnc1-c1cccnc1 | 75%

Structure (SMILES) | survival
CCOc1ccc(N2CC(c3nc4ccccc4n3Cc3cccc(Cl)c3)CC2=O)cc1 (stereo not given) | 37% (active)
O=C(Cn1ccc2cc(S(=O)(=O)N3CCCCC3)ccc21)NCCc1ccccc1Cl | -4% (active)
COc1ccc(-c2nsc(NC(=O)COc3ccccc3OC)n2)cc1 | 61%
CCOc1cc(CNC(=O)C2COc3ccccc3C2)cc(OCC)c1OCC (stereo not given) | 69%
CC(=O)c1ccc(S(=O)(=O)N2CCn3cccc3C2c2ccccc2F)cc1 (stereo not given) | 82%
Cc1nnc(SCc2ccc(Cl)cc2Cl)o1 | 80%
CN(CC(=O)O)Cc1nc2ccccc2[nH]1 | 103%
Cc1ccc(CNC(=O)c2sc3nc4n(c(=O)c3c2C)CCCC4)cc1 | 80%
COc1cccc(-c2nnc(SCC(=O)N3CCCCC3)o2)c1 | 98%
COc1ccc(CNC(=O)c2cnc(N3CCOCC3)c3ccccc23)cc1 | 70%
CC1=C(C(N)=O)C(c2cccc(C)c2)n2nc(-c3cccc(C)c3)nc2N1 (stereo not given) | 66%
CCCN1CCN(CCCNC(=O)c2ccc3c(c2)sc2nc(-c4ccc(C)cc4)cn23)CC1 | 18% (active)
Cc1ccc2c(c1)N(C(=O)c1ccc(F)cc1)C(C)(C)CC2(C)c1ccccc1 (stereo not given) | 24% (active)
Cc1ccc(C(=O)Nc2ccc(S(=O)(=O)N(Cc3ccccc3)c3ccccc3)cc2)cc1 | 65%
CCOC(=O)c1cc2c(=O)n3ccccc3nc2n(CC2CCCO2)c1=NC(=O)c1ccc(OC)cc1OC (stereo not given) | 38% (active)
Fc1ccc(CN2CCc3nc(N4CCN(c5ccccc5F)CC4)ncc3C2)c(F)c1 | 77%
Cc1cccc(Cn2nnc3c(=O)[nH]c(C4CCCN(C(=O)c5ccc(C(C)(C)C)cc5)C4)nc32)c1 (stereo not given) | 18% (active)
CCc1ccc(-n2nc(C)c3c(C(=O)Nc4cc(OC)cc(OC)c4)cc(C)nc32)cc1 | 102%
Cc1nn(-c2ccc(F)cc2)c(-n2cccc2)c1C(=O)NCCCN1CCN(c2cccc(Cl)c2)CC1 | 94%
CC(Oc1ccccc1)C(=O)Nc1ccccc1C(=O)OCc1cc(=O)n2nc(C(C)C)sc2n1 (stereo not given) | 83%
CCCCNC(=O)C1CCN(S(=O)(=O)c2cc(Br)cc3c2N(C(=O)CC)CC3)CC1 | 90%
N#Cc1cc2c(=O)n3ccccc3nc2n(-c2nnc(SCc3ccccc3F)s2)c1=O | 81%
COc1cc(OC)cc(C(=O)Nc2cc(-c3nc4cccnc4s3)ccc2C)c1 | 43% (active)
COc1ccc(-n2nc3c(N4CCCC(C(=O)NCc5ccccc5C)C4)nnc(C)c3c2C)cc1 (stereo not given) | 90%

Structure (SMILES) | survival
O=c1[nH]c2cc3c(cc2cc1C(c1nnnn1C1CCCC1)N1CCc2ccccc21)OCCO3 (stereo not given) | 64%
O=C(CNCC1CCCO1)NCc1ccco1 (stereo not given) | 97%
Cc1cc(C)c2c(CC(=O)Nc3cc(C(F)(F)F)ccc3Cl)coc2c1 | 66%
CCOC(=O)c1cnc2cc(-c3ccc(C)cc3)nn2c1C | 74%
CC1(c2ccccc2)CC(C)(C)N(C(=O)c2cccc(Cl)c2)c2ccccc21 (stereo not given) | 8% (active)
CCCN(CCC)C(=O)Cn1nnc2sc(-c3ccccc3)cc2c1=O | 70%
CCOC(=O)c1c(NC(=O)c2cc(-c3ccc(OC)cc3)on2)sc(C)c1C | 45% (active)
Cc1c(-c2nc(-c3ccccc3F)no2)nnn1-c1cc(F)ccc1F | 84%
O=C(CSc1nc(-c2cccc(Cl)c2)nc2cc(=O)[nH]n12)Nc1ccccc1 | 71%
COc1ccc2oc(=O)c(-c3nc(-c4cccs4)no3)cc2c1 | 73%
CCc1ccccc1NC(=O)c1cc2c(Cl)nc3ccccc3c2s1 | 42% (active)
CCC(C)[C@@H](C(=O)Nc1ccc(C)cc1)N1Cc2ccccc2C1=O (stereo not given in full) | 74%
c1ccc(Cc2[nH]nc3ccccc23)cc1 | 89%
CCOC(=O)c1ccc(NC(=O)c2ccc3c(c2)CCN3S(=O)(=O)c2ccc(Cl)cc2)cc1 | 64%
CCn1cnc2sc3c(c2c1=O)CCCC3 | 101%
Cc1ccc(CNC(=O)c2ccc(CS(=O)(=O)Cc3ccc(F)cc3)o2)cc1 | 77%
Fc1ccc(Nc2c(-c3ccccn3)nc3ccc(Cl)cn23)cc1 | 65%
Cn1nnnc1SCCCNCc1ccc(-c2ccc(F)c(Cl)c2)o1 | 82%
COc1ccc(-c2nn(CC(=O)NC3CCCC3)c3c2cnc2ccc(F)cc23)cc1 | 46% (active)
Cc1ccc(Cn2c(C)c3cnn(CC(=O)N4CCN(c5ccc(F)cc5)CC4)c(=O)c3c2C)cc1 | 71%
CCOc1ccc(NC(=O)CC2C(=O)N(c3ccccc3)C(=O)N2Cc2ccc3c(c2)OCO3)cc1 (stereo not given) | 79%
Cc1cc2nc(-c3cccc(NC(=O)c4cccc5ccccc45)c3)oc2cc1C | 57%
CCN(CC)C(=O)Cn1cc(SCC(=O)Nc2cccc(C)c2)c2ccccc21 | 69%
CCCCS(=O)(=O)c1nc(-c2ccc(Br)cc2)cc(-c2ccccc2)c1C#N | 119%

Structure (SMILES) | survival
CC(C)(C)c1ccc(C(=O)N2CCN(CCc3ccccn3)CC2)cc1 | 45%
Cc1nc2cc(-c3ccccc3)nn2c(C)c1CCC(=O)Nc1ccc(F)cc1F | 61%
CCOc1ccc(-n2c(=O)c3c(C)c(C(=O)N(C)C)sc3n(Cc3cc(C)ccc3C)c2=O)cc1 | 0% (active)
Cc1ccc(NC(=O)CCCn2c(=O)c3cccn3c3ccccc32)cc1C | 61%
COc1ccc(Nc2ncnc3c2cnn3C)c(OC)c1 | 89%
Cc1ccc(Cl)cc1N1CCN(C(=O)c2ccc3c(c2)N(Cc2ccc(F)cc2)CCS3)CC1 | 73%
CNC(=O)c1cnc2sc(N3CCC(C)CC3)nn2c1=O | 78%
O=C(O)C1CSC2c3ccccc3C(=O)N12 (stereo not given) | 103%
CC(=O)Nc1ccc(S(=O)(=O)NC2=NCN(CCO)CN2)cc1 | 89%
O=C(Cc1csc2ccccc12)NCc1ccc(F)cc1 | 71%
COc1ccc(-c2cn3c(n2)sc2cc(C(=O)NCc4cccs4)ccc23)cc1 | 55% (active)
CCc1ccc(NC(=O)CN2C(=O)CCSc3ccccc32)cc1 | 86%
C=Cc1ccc(Cn2nc(-c3ccc(C)cc3)ccc2=O)cc1 | 35% (active)
CCOC(=O)C1=C(CS(=O)(=O)c2ccc(Br)cc2)NC(=O)NC1c1ccccc1 (stereo not given) | 80%
CCOC(=O)c1c(C)n(-c2ccccc2)c2ccc(OC(=O)COc3ccccc3)cc12 | 70%
CCOc1ccc(CNC(=O)c2cccc(NC(=O)N3CCSc4ncccc43)c2)cc1OC | 92%
CCOC(=O)c1cc2c(=O)n3ccccc3nc2n(Cc2ccco2)c1=NC(=O)c1c(F)cccc1Cl | 42%
CCCCCSc1nc2sc3c(c2c(=O)n1-c1ccccc1)CCN(C(C)=O)C3 | 77%
O=c1[nH]c(SCc2cccc(Cl)c2)nc2c1CCC2 | 85%
O=c1oc2ccccc2cc1-c1cn2cc(Cc3ccccc3F)sc2n1 | 49% (active)
CCCS(=O)(=O)c1ncc(Cl)c(C(=O)N(Cc2ccccc2)Cc2ccco2)n1 | 40% (active)
Cc1noc(-c2ccc(-c3noc(-c4ccc(F)cc4)n3)cc2)n1 | 72%
CCOC(=O)c1cc(-c2ccc(C)cc2)n(CCC(=O)Nc2ccc(C(C)C)cc2)c1C | 61%
